Laboratory results from PubChem BioAssay (NCATS).
Results filed as inconclusive are left out. Unmarked numbers belong to inactive results. Calls follow the shape of the dose curve; as a rule, active = well fitted cell-killing curve with a large enough effect; inconclusive = small, poorly fitted or top-dose-only effect; inactive = flat fitted curve, though single readings scatter.

Assay: qHTS of pediatric cancer cell lines to identify multiple opportunities for drug repurposing: Primary screen for control Hh wild type fibroblast cells (AID 1347106);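 also: a drop in luminescence marks cytotoxicity and a rise apparent proliferation; nearly all actives have a fitted effect of over 55% in size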
Settings: Hh wild-type fibroblast viability, CellTiter-Glo luminescence, 48 h; series mostly up to 46 µM; activity change, negative = cytotoxic: at the top concentration
Description: Drug repurposing or repositioning has been offered as a strategy for drug development in oncology programs. This approach has special potential for childhood cancers and other rare or orphan diseases, where the expected return on new drug development has been a disincentive to pharmaceuticals.
In this project we exploit the poly-pharmacology of drugs to discover new indications via phenotypic screening of a panel of 19 well-characterized cell lines derived from solid tumors seen in children and adolescents. The goal is to identify approved drugs with previously unrecognized anticancer properties that has the potential to reveal new mechanisms and biological processes involved in carcinogenesis or drug resistance. We employed a titration-based paradigm (quantitative high-throughput screening or qHTS), where all compounds were tested at multiple concentrations for their effect on cell viability. Concentration-response curves (CRCs) were derived directly from the primary screen, and both potency and efficacy values were used to identify compounds with robust bioactivity profiles. We screened the NIH Chemical Genomics Center (NCGC) Pharmaceutical Collection (NPC) and Mechanism Interrogation Plate (MIPE) small molecule collections of approved and investigational compounds against these cell lines; and measured metabolically active cells after 48 hours of compound treatment as a proxy for cell viability.
Assay Submitter: Nathalia J. Martinez, National Center for Advancing Translational Sciences, National Institutes of Health, Rockville, MD, USA; email: natalia.martinez@nih.gov
[1] Shen, M et al. Quantitative high-throughput phenotypic screening of pediatric cancer cell lines identifies multiple opportunities for drug repurposing. Oncotarget 2017 Dec 19;9(4):4758-4772. PMID 29435139.
The cells were obtained from University of North Carolina (UNC), Pediatric Preclinical Testing Program (PPT), and Coriell Institute (CI).
qHTS cell viability assay:
Cells were assayed in growth media at a density of 500-1,000 cells/well. Five microliters of cells were dispensed into 1,536-well, white, solid-bottom, TC-treated plates (Greiner Bio One) using a multidrop dispenser and incubated at 37 degrees C, 5% CO2, under a humidified atmosphere for 5 hours. Twenty-three nanoliters of compounds and controls (neutral control DMSO or positive control bortezomib at final concentration of 2.3 µM) were subsequently transferred by Kalypsys pintool. For primary screens, the MIPE collection was tested at 11-point dilutions (final concentrations range from 0.78 nM to 46 µM) and the NPC collection at 8-point dilutions (final concentrations range from 0.59 nM to 46 µM). Compounds tested in follow-up screens were assayed at 11-point dilutions. Cells were incubated for 48 hours, followed by addition of 3 µL of CellTiter-Glo (Promega). After a 15 min incubation at room temperature, samples were analyzed for luminescence intensity using a ViewLux High-throughput CCD imager equipped with clear filters.
% is scaled to controls: 0 for no effect and ±100 for the full control effect.

Structure (SMILES)	activity change, negative = cytotoxic
O=C(NCN1CCOCC1)c1cnccn1	2.5%
O=C(O)Cc1ccc(CCNS(=O)(=O)c2ccc(Cl)cc2)cc1	8.49%
CC[N+](C)(CC)CCOC(=O)C1c2ccccc2Oc2ccccc21	7.45%
O=C(O)COC(=O)Cc1ccccc1Nc1c(Cl)cccc1Cl	11.8%
CCCOC(=O)c1ccc(N)cc1	6.48%
CN[C@@H]1[C@@H](O)[C@@H](O[C@@H]2[C@H](O)[C@H](O[C@H]3OC(CN)=CC[C@H]3N)[C@@H](N)C[C@H]2N)OCC1(C)O (stereo not given in full)	12.5%
Nc1c2c(nc3c1CCC3)CCCC2	-5.12%
CCCCOC(=O)c1ccc(N)cc1	7.28%
O=C(O)CNC(=O)c1ccccc1I	12.4%
CC(C)(C)NCC(O)COc1cccc2c1CCC(=O)N2 (stereo not given)	17.4%
Nc1ccc(C(=O)Oc2ccccc2)c(O)c1	-4.02%
COC(=O)c1cccnc1	6.69%
CCCCCCCCCCCCCCCCN	-8.34%
NCC1CCC(C(=O)Oc2ccc(CCC(=O)O)cc2)CC1 (stereo not given)	15.5%
C[C@]1(Cn2ccnn2)[C@H](C(=O)O)N2C(=O)C[C@H]2S1(=O)=O	4.55%
CCCCC1(COC(=O)CCC(=O)O)C(=O)N(c2ccccc2)N(c2ccccc2)C1=O	-3.26%
CO[C@@]1(NC(=O)C(C(=O)O)c2ccc(O)cc2)C(=O)N2C(C(=O)O)=C(CSc3nnnn3C)CO[C@@H]21 (stereo not given in full)	6.02%
O=C(NCCCN1CCOCC1)c1ccc(Cl)cc1	14.1%
CN[C@@H]1[C@H](O)[C@H](NC)[C@H]2O[C@@]3(O)C(=O)C[C@@H](C)O[C@H]3O[C@@H]2[C@H]1O	11.7%
Cc1c(I)c(=O)n(-c2ccccc2)n1C	6.21%

Structure (SMILES)	activity change, negative = cytotoxic
O=C(NCC(O)CO)c1c(I)c(C(=O)NCC(O)CO)c(I)c(N(CCO)C(=O)CO)c1I (stereo not given)	-1.69%
NS(=O)(=O)c1ccc(NC(=O)CCC(=O)O)cc1	4.91%
C[C@H]1COc2c(C3(N)CC3)c(F)cc3c(=O)c(C(=O)O)cn1c23	13.8%
CC(=O)[C@@]1(O)CC[C@H]2[C@@H]3C[C@H](C)C4=CC(=O)C=C[C@]4(C)[C@@]3(F)[C@@H](O)C[C@@]21C	-5.47%
O=C(O)c1cc(=O)c2ccccc2o1	0.953%
NS(=O)(=O)c1cc2c(cc1C(F)(F)F)NCNS2(=O)=O	-2.75%
CCN(CC)S(=O)(=O)c1ccc(C(=O)O)cc1	10.9%
NNC(=O)CP(=O)(c1ccccc1)c1ccccc1	-8.11%
Cc1c(C(=O)NCCO)[n+](=O)c2ccccc2n1[O-]	5.1%
NS(=O)(=O)c1ccc(C(=O)O)cc1	8.87%
C/C=C/C(=O)N(CC)c1ccccc1C	5.02%
CCc1nnc(NS(=O)(=O)c2ccc(N)cc2)s1	11.6%
CC(=O)N1C[C@H](O)C[C@H]1C(=O)O	-2.8%
C[n+]1ccccc1/C=N/O	13.4%
O=C(OOC(=O)c1ccccc1)c1ccccc1	-2.31%
CN1CC(=O)NC1=N	6.08%
CC(=O)Nc1ccccc1	5.38%
CC(C)=CCC/C(C)=C/CO	2%
COc1ccccc1Oc1c(NS(=O)(=O)c2ccc(C(C)(C)C)cc2)nc(-c2ncccn2)nc1OCCO	14.1%
C[N+](C)(C)CC(O)CC(=O)[O-] (stereo not given)	-0.35%
